These results are taken from PubChem BioAssay (NCI).

Among the test systems are T-47D breast; BT-549 breast; MDA-MB-435 melanoma; SW-620 colon; MCF7 breast; HCT-116 colon; HCC-2998 colon; KM12 colon.
Assay in all cases: NCI-60 one-dose screen, 48 h (100 = growth as untreated, 0 = no growth, -100 = all killed)
Common to all, as to details: 10 µM unless noted

SMILES strings stand for the structures. About 83,000 compounds went through this panel and 20% of them were active in at least one assay; those are over-represented in the sample as a whole.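 A percent growth of 40 corresponds to 60% growth inhibition; 0 means no net growth; -100 means all cells died. Active threshold: below 10.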 A number with no mark means an inactive call. Activity calls are given as the source filed them.

In the case of `CCOC(=O)CCC(=O)O[C@H]1[C@H](O[C@@H]2[C@@H](C)[C@H](O[C@H]3C[C@@](C)(OC)[C@@H](O)[C@H](C)O3)[C@@H](C)C(=O)O[C@H](CC)[C@@](C)(O)[C@H](O)[C@@H](C)C(=O)[C@H](C)C[C@@]2(C)O)O[C@H](C)C[C@@H]1N(C)C`, the growth in the experiment with T-47D breast was 97.1%; in the experiment on BT-549 breast, 97.3%; in the experiment with MDA-MB-435 melanoma it was 105%; in the experiment on SW-620 colon, 107%; with MCF7 breast it was 113%; in the experiment with HCT-116 colon it was 99.7%. The growth in the experiment with HCC-2998 colon is 105%; with KM12 colon, 111%.
In the case of `N#Cc1ccc(-c2csc(Nc3ccc4nc5n(c(=O)c4c3)CCC5)n2)cc1`, the growth in the experiment on T-47D breast is 102%; with BT-549 breast it was 98.4%; in the experiment with MDA-MB-435 melanoma, 103%; in the experiment with SW-620 colon, 103%; in the experiment on MCF7 breast, 92%; with HCT-116 colon, 96.2%. The values for the growth with HCC-2998 colon and with KM12 colon were 116% and 103%, respectively.
For `O=C(/C=C(\Nc1ccccc1)c1ccccc1)c1cn(-c2ccc([N+](=O)[O-])cc2)nn1`, the growth was 96.4% with T-47D breast; 110% in the experiment on BT-549 breast; 102% with MDA-MB-435 melanoma; 93.2% with SW-620 colon; 103% in the experiment on MCF7 breast; 92.1% with HCT-116 colon. Moreover, the growth was 103% in the experiment with HCC-2998 colon and 110% in the experiment on KM12 colon.
For the molecule `O=C1OC2(c3ccccc31)c1ccccc1-c1ccccc12`, the growth was 90.1% with T-47D breast; 82.7% in the experiment with BT-549 breast; -26.9% (active) in the experiment on MDA-MB-435 melanoma; 78.4% in the experiment with SW-620 colon; 52.4% with MCF7 breast; 54.4% with HCT-116 colon. In addition, the results for the growth in the experiment on HCC-2998 colon and with KM12 colon were 88.4% and 51.6%, respectively.
On to `N=C1c2nc3n(c2C(=O)c2nc4n(c21)CCCCC4)CCCCC3`, for which the growth in the experiment with T-47D breast was 116%; in the experiment with BT-549 breast it was 110%; in the experiment on MDA-MB-435 melanoma, 111%; with SW-620 colon, 105%; with MCF7 breast, 94.5%; with HCT-116 colon, 107%. Further, the growth in the experiment on HCC-2998 colon is 112%; with KM12 colon it was 106%.
With `Clc1ccc(C2c3ccccc3-c3nccn32)c(Cl)c1` (stereo not given), the growth with T-47D breast is 56.2%; in the experiment with BT-549 breast, 83.8%; in the experiment with MDA-MB-435 melanoma, 89.6%; in the experiment on SW-620 colon, 85.4%; in the experiment with MCF7 breast it was 80.5%; with HCT-116 colon it was 49%. Moreover, the growth in the experiment on HCC-2998 colon is 99%; with KM12 colon it was 79.2%.
Turning to `O=C(/C=C/c1cccc(Nc2ccnc3cc(Cl)ccc23)c1)c1ccc(Cl)cc1`, the growth in the experiment on T-47D breast is 39.8%; in the experiment on BT-549 breast, 54.3%; in the experiment with MDA-MB-435 melanoma, 56.9%; with SW-620 colon it was 24.7%; with MCF7 breast, 27.6%; with HCT-116 colon, 14.2%. For the same molecule, the growth is 71.4% in the experiment with HCC-2998 colon and 62.6% in the experiment on KM12 colon.
In the case of `O=C(Nc1nc2ccc(OC(F)(F)F)cc2s1)c1ccc(F)cc1`, the growth is -10.8% (active) in the experiment with T-47D breast; 39.2% with BT-549 breast; 15.1% with MDA-MB-435 melanoma; 13.3% in the experiment with SW-620 colon; -0.0548% (active) with MCF7 breast; -28% (active) in the experiment on HCT-116 colon. The growth in the experiment on HCC-2998 colon is 3.77% (active); in the experiment with KM12 colon, 2.23% (active).
Consider `COc1cc(/C=C/C(=O)CC(=O)/C=C/c2ccc(OC(=O)CCNC34CC5CC(CC(C5)C3)C4)c(OC)c2)ccc1OC(=O)CCNC12CC3CC(CC(C3)C1)C2`, for which the growth in the experiment on T-47D breast was 50.8%; in the experiment on BT-549 breast, -10.7% (active); in the experiment with MDA-MB-435 melanoma, -31.2% (active); in the experiment with SW-620 colon, 8.69% (active); with MCF7 breast it was 17.8%; with HCT-116 colon, -0.854% (active). Also, the results for the growth in the experiment on HCC-2998 colon and in the experiment with KM12 colon were 34.1% and 5.79% (active), respectively.
For `CCOC1Oc2ccccc2C(=O)/C1=N/c1nccs1` (stereo not given), the growth with T-47D breast is 66.5%; in the experiment with BT-549 breast it was 77.1%; in the experiment with MDA-MB-435 melanoma it was 104%; in the experiment with SW-620 colon, 87.1%; in the experiment with MCF7 breast, 79.1%; in the experiment on HCT-116 colon, 92.9%. In addition, the growth is 99.7% with HCC-2998 colon and 93.5% with KM12 colon.
Take `CCCCCCCCCCCCC1CCCC(C)C1` (stereo not given): the growth is 96.4% in the experiment with T-47D breast; 102% with BT-549 breast; 104% in the experiment on MDA-MB-435 melanoma; 101% with SW-620 colon; 93.6% in the experiment on MCF7 breast; 94.9% in the experiment with HCT-116 colon. The results for the growth in the experiment with HCC-2998 colon and in the experiment on KM12 colon were 97.7% and 91.3%, respectively.
On to `C(=C1c2ccccc2-c2ccccc21)c1ccccn1`, for which the growth in the experiment with T-47D breast is 63.8%; with BT-549 breast, 58.8%; with MDA-MB-435 melanoma, -7.78% (active); in the experiment with SW-620 colon it was 32.7%; in the experiment with MCF7 breast, 38%; with HCT-116 colon, 43.5%. Moreover, the growth in the experiment on HCC-2998 colon was 80.6%; in the experiment on KM12 colon, 39.6%.
For the molecule `C=CCNC(=O)/C(=C/c1cccc([N+](=O)[O-])c1)NC(=O)c1ccccc1`, the growth with T-47D breast is 98.2%; with BT-549 breast it was 88.1%; in the experiment on MDA-MB-435 melanoma, 101%; in the experiment with SW-620 colon, 103%; with MCF7 breast it was 101%; with HCT-116 colon, 98.2%. The values for the growth with HCC-2998 colon and with KM12 colon were 78.2% and 109%, respectively.
As to `CCCCCCCCCCOC(C)=O`, the growth in the experiment with T-47D breast was 100%; in the experiment on BT-549 breast, 118%; with MDA-MB-435 melanoma it was 106%; in the experiment with SW-620 colon, 106%; with MCF7 breast, 93.6%; in the experiment with HCT-116 colon it was 112%. Also, the growth was 109% in the experiment on HCC-2998 colon and 113% with KM12 colon.
As for `Cc1[nH]c(=O)[nH]c(=O)c1CCSSCCc1c(C)[nH]c(=O)[nH]c1=O`, the growth with T-47D breast is 96.6%; in the experiment with BT-549 breast, 105%; in the experiment on MDA-MB-435 melanoma, 103%; in the experiment with SW-620 colon it was 108%; in the experiment on MCF7 breast, 87.2%; in the experiment with HCT-116 colon it was 101%. For the same molecule, the growth in the experiment with HCC-2998 colon was 102%; in the experiment on KM12 colon, 101%.
